Bioassay records as filed in PubChem BioAssay.
Sm TGR block: inhibitors of Schistosoma mansoni thioredoxin glutathione reductase | Potency, µM (titrated, usually from 114 µM), usual class: inhibitors | AID 485364 | actives 3% (n = 360,000) | purified TGR, DTNB reduction, TNB absorbance 405 nm; also: nearly all actives have a fitted effect of over 60% in size
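First, TGR (20 nM dispensed) and NADPH were mixed with compound. Second, a 15 min room-temperature incubation followed. Third, further NADPH and then DTNB were added to start the reaction. Finally, TNB absorbance was monitored kinetically.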
RE007 growth inh: less growth of the S. pombe RE007 Vpr strain; Potency, µM (top dose mostly 92.2 µM), usual class: inhibitors; actives 0.21% (n = 360,000); S. pombe RE007 Vpr strain, BacTiter-Glo ATP luminescence, 24 h; AID 651644; active = well fitted falling curve with a large enough effect; inconclusive = small, poorly fitted or top-dose-only effect; inactive = no such curve, though single readings can be large or run the other way; also: nearly all actives have a fitted effect of over 50% in size
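Fission yeast strain RE007, carrying one chromosomally integrated HIV-1 vpr copy, was seeded at OD 0.01 in PMG+AL medium with 23 nL pinned compound. After 24 h at 30 °C and 99% humidity, viability was read by BacTiter-Glo luminescence.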
Tb PYK inh: blocks Trypanosoma brucei pyruvate kinase | TbPYK enzyme, Kinase-Glo Plus ATP luminescence, 45 min | Potency, µM (doses to about 76.8 µM), usual class: inhibitors | AID 624173 | actives 0.12% (n = 410,000) | Q57TT1; also: nearly all actives have a fitted effect of over 50% in size
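Glycolytic pyruvate kinase of T. brucei was incubated with substrate, test compound and 130 uM ADP for 45 minutes at room temperature. Luminescent Kinase-Glo Plus signal was measured after 10 minutes.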
LmPK inhibitor: blocks Leishmania mexicana pyruvate kinase activity | Q27686 | actives 0.37% (n = 290,000) | Potency, µM (titrated, usually from 57.5 µM), most hits filed as inhibitors | purified LmPK, Kinase-Glo ATP luminescence, 1 h
Target sequence (Q27686 whole entry, looked up): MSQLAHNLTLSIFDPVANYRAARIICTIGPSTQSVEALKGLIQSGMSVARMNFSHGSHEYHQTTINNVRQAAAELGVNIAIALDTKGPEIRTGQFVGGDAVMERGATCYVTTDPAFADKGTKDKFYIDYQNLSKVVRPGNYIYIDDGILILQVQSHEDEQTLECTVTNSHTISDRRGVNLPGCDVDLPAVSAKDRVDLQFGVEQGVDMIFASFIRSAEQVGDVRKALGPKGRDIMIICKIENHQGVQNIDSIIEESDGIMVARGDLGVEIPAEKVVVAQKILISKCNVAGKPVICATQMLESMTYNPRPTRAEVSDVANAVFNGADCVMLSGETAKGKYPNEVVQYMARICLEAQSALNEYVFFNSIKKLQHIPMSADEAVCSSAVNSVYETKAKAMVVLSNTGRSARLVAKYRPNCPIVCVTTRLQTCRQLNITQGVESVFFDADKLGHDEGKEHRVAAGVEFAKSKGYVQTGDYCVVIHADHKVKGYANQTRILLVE
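Screened at intermediate enzyme activity to detect both inhibitors and activators: LmPK at 0.1 nM, with a 0.5 nM enzyme column as activation reference. PEP 0.5 mM, ADP 0.1 mM; ATP detected by luminescence after 1 h.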
FBPA Giardia inh: Giardia lamblia aldolase inhibition | A8B2U2 | purified Giardia FBPA | Potency, µM (top dose mostly 59.6 µM), hits mostly inhibitors | actives 0.71% (n = 290,000) | AID 2451; also: nearly all actives have a fitted effect of over 55% in size
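40 nM FBPA preincubated 10 min at RT with compound (up to 57.5 uM final), then substrate plus GAPDH/TPI/NAD/arsenate coupling and diaphorase/resazurin added. Fluorescence read after 20 min at RT, 525/598 nm.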
Large screens that a line does not name were inactive; ! = a repeat was not active. Only some compounds are listed: those with a hit (about 3.3% of all), similar ones and a draw of the others. Unless noted, calls follow the shape of the dose curve; as a rule, active = well fitted curve in the direction sought with a large enough effect; inconclusive = small, poorly fitted or top-dose-only effect, or another doubt; inactive = no such curve, though single readings can be large; an effect the other way counts as inactive or inconclusive.

O=C(COC(=O)c1cc(-c2ccco2)nc2ccccc12)NCc1ccccc1	Sm TGR block inconclusive
O=[N+]([O-])c1ccc(C2Nc3cccc4cccc(c34)N2)cc1	Sm TGR block 20µM, FBPA Giardia inh inconclusive
O=S(=O)(c1ccc(Br)cc1)N1CCCN(Cc2cccc(F)c2)CC1	none
CCC1(O)CC2CN(CCc3c([nH]c4ccccc34)[C@@](C(=O)OC)(c3cc4c(cc3OC)N(C=O)[C@H]3[C@](O)(C(=O)OC)[C@H](OC(C)=O)[C@]5(CC)C=CCN6CC[C@]43[C@@H]65)C2)C1 (stereo partly specified)	none (no result: Sm TGR block, RE007 growth inh, LmPK inhibitor, FBPA Giardia inh)
CC(C)C(=O)NC(c1ccccc1)c1cc([N+](=O)[O-])c2cccnc2c1O (stereo unspecified)	RE007 growth inh inconclusive, FBPA Giardia inh inconclusive
CC(C)C(C(=O)NCC1CCCO1)N(Cc1ccccc1)C(=O)CNS(=O)(=O)c1ccccc1 (stereo unspecified)	Sm TGR block 7.1µM, FBPA Giardia inh inconclusive
O=C(O)CCc1ccc(-c2ccccc2)n1CC(=O)Nc1ccccc1C(F)(F)F	Sm TGR block 40µM (no result: RE007 growth inh, LmPK inhibitor, FBPA Giardia inh)
O=c1cc(Cc2ccccc2)[nH]c(=S)[nH]1	FBPA Giardia inh inconclusive
Cc1ccc(N2C(=O)CC(Sc3ccccc3C(=O)O)C2=O)c([N+](=O)[O-])c1 (stereo unspecified)	RE007 growth inh inconclusive (no result: Sm TGR block)
Cc1cccc(-c2n[nH]c(=S)n2-c2ccccc2)c1[N+](=O)[O-]	Tb PYK inh 7.1µM, LmPK inhibitor inconclusive
Fc1cc(Br)ccc1NC(=S)Nc1ccccc1	Sm TGR block 28.2µM (no result: RE007 growth inh)
O=C1NC(=O)N(Cc2cccs2)C(=O)/C1=C/c1ccc(N2CCOCC2)cc1	Sm TGR block inconclusive, Tb PYK inh inconclusive
COc1cc2c(C(=O)Nc3ccc4c(c3)OCO4)cn(CC(C)C)c(=O)c2cc1OC	none (no result: RE007 growth inh, Tb PYK inh)
CC(O)(c1cccc(F)c1)c1nc(-c2ccccc2)cs1 (stereo unspecified)	none (no result: Sm TGR block, LmPK inhibitor, FBPA Giardia inh)
CCn1c2ccccc2c2cc(/C=C(/C#N)C(N)=S)ccc21	none (no result: Sm TGR block, LmPK inhibitor, FBPA Giardia inh)
C=CCn1c(SCC(=O)N2CCOCC2)nc2ccccc2c1=O	none (no result: FBPA Giardia inh)
O=C(COc1ccc(/C=N/NC(=O)c2ccncc2)cc1)Nc1ccc([N+](=O)[O-])cc1	none
COc1cc(/C=N/N2C(C)CCCC2C)cc(Br)c1O (stereo unspecified)	none
O=C1CN(C(=O)CC2C(=O)NCCN2Cc2ccccc2C(F)(F)F)CCN1 (stereo unspecified)	none (no result: FBPA Giardia inh)
Cc1sc2ncnc(N)c2c1C	none
COc1ccc(/C=C/C2=CC(C)(C)NC(=S)N2)cc1OC	Sm TGR block 2.8µM
Oc1ccc2ccc3[nH]cnc3c2c1	none (no result: RE007 growth inh)
Cc1cc(N2C(=O)C(=O)/C(=C(/O)c3ccccc3)C2c2cccs2)no1 (stereo unspecified)	Sm TGR block 40µM
Cc1ccc(CN2CCN(Cc3ccncc3)CC2CCO)o1 (stereo unspecified)	Sm TGR block 20µM
Cc1ccc(CS(=O)(=O)c2ncc(Cl)c(C(=O)Nc3ccc(OC(F)F)cc3)n2)cc1	Sm TGR block 10µM (no result: FBPA Giardia inh)
Nc1cccnc1S(=O)(=O)c1ccccc1	none
CCOc1ccc(-n2c(C)nc3cc(C(=O)NCCCN4CCOCC4)ccc32)cc1	none
Fc1ccccc1NC(=S)Nc1ccc(Br)cc1	Sm TGR block 50.1µM
Cc1sc(NC(=O)c2ccco2)c(C(c2cccnc2)N2CCN(c3ccc(F)cc3)CC2)c1C (stereo unspecified)	Sm TGR block 22.4µM
O=[N+]([O-])c1cccnc1S(=O)(=O)c1ccccc1	Sm TGR block 0.32µM
C=CCNC(=S)Nc1ccc(C)c(S(=O)(=O)N2CCCCC2)c1	Sm TGR block 35µM
CCc1ccc(S(=O)(=O)Nc2ccc(O)c3ccccc23)cc1	Sm TGR block 10µM, LmPK inhibitor inconclusive (no result: RE007 growth inh)
O=C(Cc1c(F)cccc1Cl)NCCN1CCOCC1	none
CNC(=O)CC1C(=O)N(c2ccc(Cl)cc2)C(=S)N1CCc1ccc(OC)c(OC)c1 (stereo unspecified)	none
CN(Cc1cnccn1)C(=O)CC1C(=O)NCCN1Cc1c(F)cccc1Cl (stereo unspecified)	Sm TGR block 31.6µM
C[C@@H](N)[C@@H](O)c1ccc(O)c(O)c1	none (no result: Sm TGR block, RE007 growth inh, LmPK inhibitor, FBPA Giardia inh)
C[C@H](N)[C@H](O)c1ccc(O)c(O)c1	FBPA Giardia inh 7.1µM (no result: Sm TGR block, RE007 growth inh, Tb PYK inh, LmPK inhibitor)
CCN1CCN(C2=C(NS(=O)(=O)c3ccc(Br)cc3)C(=O)c3ccccc3C2=O)CC1	Sm TGR block 45µM (no result: FBPA Giardia inh)
COc1ccc(NC(=O)COC(=O)c2c(C)noc2C)c(OC)c1	none
Nc1c(N(Cc2ccco2)C(=O)COc2ccccc2)c(=O)[nH]c(=O)n1Cc1ccccc1	Sm TGR block inconclusive (no result: LmPK inhibitor, FBPA Giardia inh)
S=c1[nH]nc(Cc2n[nH]c(=S)n2-c2ccccc2)n1-c1ccccc1	Tb PYK inh inconclusive
